RN4220 kill – kills Staphylococcus aureus RN4220; S. aureus RN4220 growth, OD600, 16 h; inhibition, % (test concentration not listed); 0.33% of 330,000 active; in the data active means inhibition above about 85%;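 further: plate controls were untreated cells for no effect and reference antibiotic for full effect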
TcdB GH inh – blocks C. difficile toxin B glycohydrolase activity | TcdB glycohydrolase enzymatic assay, plate reader | inhibition, % at 9.99 µM | 0.24% of 350,000 active | AID 652162; in the data active means inhibition above about 10%
PfHsp40 rescue – rescue of PfHsp40-mediated yeast toxicity | S. cerevisiae expressing PfHsp40, growth rescue, ATP luminescence | growth rescue, % at 12.5 µM | 0.68% of 340,000 active | AID 504582; in the data active means growth rescue above about 28%, passing the limit was not always enough; inconclusive means no clear call, values can overlap the other calls;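 further: yeast W303a lacking pdr1 and pdr3 grown in galactose medium; growth measured after three days at 30 °C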
PrP 5UTR inh – suppresses PrP 5' UTR mRNA reporter expression; cell-based PrP 5' UTR mRNA reporter, plate reader; inhibition, % (test concentration not listed); 0.35% of 340,000 active; in the data active means inhibition above about 52%; further: 0 = median of the neutral control wells
Sa ugtP lethal – compounds lethal to S. aureus RN4220 ugtP deletion mutant; OD600 growth, 16 h; growth inhibition, % (no concentration beside the values); 0.54% of 330,000 active; AID 1259309; in the data active means growth inhibition above about 68%;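 further: plate controls were untreated wells for no effect and antibiotic for full effect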
PrP 5UTR single – prion 5' UTR mRNA inhibition, cherry-pick retest. 48% of 1,100 active. cell-based prion protein 5' UTR reporter, plate reader. AID 504592. shares compounds with PrP 5UTR inh. inhibition, % at 2.5 µM; in the data active means inhibition above about 54%; inconclusive means no clear call, values can overlap the other calls
Active calls of the source: *; ? = inconclusive; / = no result given; ! = not confirmed by another sample. The list is not random: actives were taken first. Their share in the collection is about 1.2%.

SMILES | RN4220 kill | TcdB GH inh | PfHsp40 rescue | PrP 5UTR inh | Sa ugtP lethal | PrP 5UTR single
O=C(c1ccc2c(c1)OCO2)N1CCC2(CC1)Oc1ccc(Cl)cc1C(=O)C21CC(c2cccnc2)=NO1 (stereo not drawn) | 1 | 1 | -1 | 53* | 0 | -5
CCCCNC(=O)c1c(O)c2cccc3c2n(c1=O)CCC3 | -11 | / | 9 | -1 | -1 | /
CO[C@H]1CN(C)C(=O)c2cc(NC(C)=O)ccc2OC[C@H](C)N(C(=O)c2ccccc2)C[C@@H]1C | / | -1 | / | / | / | /
COc1ccc(C(CNC(=O)C(CCSC)NC(=O)c2ccccc2Cl)N2CCCC2)cc1 (stereo not drawn) | -2 | 1 | 0 | -8 | 6 | /
COc1cccc(-c2cn(CC[C@H]3CC[C@H](NS(=O)(=O)Cc4ccccc4)[C@H](CO)O3)nn2)c1 | / | 2 | / | / | / | /
CO[C@H]1CN(C)C(=O)c2ccc(NC(C)=O)cc2OC[C@H](C)N(Cc2ccncc2)C[C@H]1C | / | -1 | / | / | / | /
COc1cc(/C=C/C(=O)c2ccc([N+](=O)[O-])o2)ccc1O | / | 12* | 19 | -17 | / | /
CC1=NN(c2ccccc2)C(=O)C1C(=O)c1cc([N+](=O)[O-])cc([N+](=O)[O-])c1 (stereo not drawn) | 5 | -2 | -2 | 1 | 2 | /
Cc1cc(C)cc(NC(=O)CSc2ccc(-c3ccccn3)nn2)c1 | 2 | 1 | ? | -1 | 0 | /
COC(=O)c1ccccc1 | / | 1 | / | / | / | /
CC(C)C(C(=O)NCc1ccco1)N(CC1CCCO1)C(=O)CNS(=O)(=O)c1ccccc1 (stereo not drawn) | 6 | 1 | 2 | 68* | 5 | -9
CCn1nc(C)c(Br)c1C(=O)Sc1ccccc1Cl | 20 | 0 | -2 | -20 | 87* | /
O=C1OC(c2ccccc2)(c2ccccc2)c2ccccc21 | 10 | 2 | 3 | 6 | 33 | /
O=C(N/N=C/c1cc2c(cc1Br)OCO2)c1cccnc1 | / | 0 | -1 | 62* | / | -14
COc1ccccc1N1CCN(N=Cc2cccc(O)c2)CC1 | 8 | / | / | / | 7 | /
O=C(NN=Cc1cccc(O)c1)c1ccc(COc2ccccc2Br)cc1 | 5 | / | / | / | 5 | /
CC(=O)NC(=S)Nc1sc2c(c1C#N)CCCCC2 | 6 | 1 | 2 | -134 | 2 | /
N#Cc1ccc(-c2ccc(C3Nc4ccccc4C(=O)N3O)o2)cc1 (stereo not drawn) | 6 | -2 | 12 | 0 | 16 | /
O=C1NC(Cc2ccccc2)C(=O)N1Cc1cc([N+](=O)[O-])cc2c1OCOC2 (stereo not drawn) | 3 | 1 | 2 | 71* | 2 | -10
O=c1[nH]cc(O)c(=O)[nH]1 | 2 | 0 | 2 | -17 | 1 | /
CCN(CC)c1ccc(C(=C2C=CC(=[N+](CC)CC)C=C2)c2ccc(N(CC)CC)cc2)cc1 | 45 | 7 | -6 | 52* | 36 | ?
COC(=O)c1cccc(NC(=O)/C=C/c2ccc3c(c2)OCO3)c1 | 4 | / | 17 | 65* | 4 | 25
O=C(NCc1nc2ccccc2[nH]1)c1ccc([N+](=O)[O-])cc1 | 5 | 1 | 2 | 74* | 1 | -26
COC1C(C)OC(OC2CC(C)(O)Cc3cc4c(c(O)c32)C(=O)c2c(O)cc3c(c2C4=O)OC2OC3(C)C(O)C(N(C)C)C2O)C(OC)C1(C)OC (stereo not drawn) | / | -2 | 5 | 90* | / | 81*
Cc1ccccc1C(=O)O/N=C(\N)c1ccc([N+](=O)[O-])cc1 | 2 | 1 | 1 | -58 | 2 | /
SMILES | RN4220 kill | TcdB GH inh | PfHsp40 rescue | PrP 5UTR inh | Sa ugtP lethal | PrP 5UTR single
CC1(C)Cc2nc(N3CCCC3)c(C#N)cc2CO1 | 5 | 4 | -1 | -10 | 5 | /
O=C(C[C@@H]1C=C[C@@H](NC(=O)Nc2cc(F)ccc2F)[C@@H](CO)O1)NCc1ccc2c(c1)OCO2 | / | -2 | / | / | / | /
Cc1ccccc1NC(=O)CCC(=O)NN=Cc1cccnc1 | 4 | / | / | / | 11 | /
COC(=O)c1ccc(Oc2cc(C)nc(-n3nc(C)cc3C)n2)cc1 | -3 | / | 0 | 59* | 11 | 89*
CSc1ccccc1NC(=O)C(C)N(C)CC(=O)N1CCN(Cc2ccccc2)CC1 (stereo not drawn) | 9 | 0 | 1 | 74* | 6 | -10
O=C(c1ccc2c3c(cccc13)CC2)C1CCCN(Cc2ccc(OCCO)cc2)C1 (stereo not drawn) | -4 | 2 | -1 | 87* | 1 | -18
O=c1c(Cl)c(N2CCCCC2)cnn1-c1nc2ccccc2[nH]1 | 3 | / | -1 | 75* | 0 | 69*
CCOC(=O)C1(CC2CCCCO2)CCN(Cc2ccc(OC)cc2F)CC1 (stereo not drawn) | 1 | 1 | 1 | 80* | 3 | -15
COc1ccc(C(=O)O/N=C(\N)c2ccccn2)cc1 | / | 0 | 0 | 88* | / | 94*
CCCNS(=O)(=O)c1cccc(C(=O)OCc2cc(=O)oc3cc(OC)ccc23)c1 | 9 | 0 | 0 | 57* | -8 | 69*
Cc1ccccc1OCCOc1ccc([N+](=O)[O-])cc1C=Nn1cnnc1 | -2 | / | / | / | -13 | /
Oc1ccc2c3c1O[C@H]1[C@@H](O)CC[C@@]4(O)[C@@H](C2)N(CC2CCC2)CC[C@]314 | / | 3 | -1 | 63*! | / | -6
CCOC(=O)c1c(C)[nH]c(C(=O)OCCOc2ccccc2C)c1C | 1 | 0 | 0 | 81* | -5 | -60
OCC1OC(Oc2c[nH]c3ccccc23)C(O)C(O)C1O (stereo not drawn) | 7 | -16 | 1 | 68* | -2 | -22
Oc1ccc(Cl)cc1C=Nc1ccccc1Br | 10 | / | 0 | 57* | 6 | -6
CC(=NNc1nc(N2CCCCC2)nc(N2CCOCC2)n1)c1cccs1 | -4 | / | / | / | -2 | /
Cc1cccc(NC(=S)NNC(=O)c2csc(C)c2)c1 | 5 | -2 | 5 | -79 | 1 | /
CCOC(=O)c1c(C)[nH]c(C(=O)N/N=C/c2ccc(Br)cc2)c1C | / | / | 0 | 55* | / | 88*
CC(=NNC(=O)CN1CCN(Cc2ccc(C)cc2)CC1)c1ccncc1 | 1 | / | / | / | 1 | /
O=C(NCc1ccccn1)c1ccc(Cn2c(=S)[nH]c3ccc(Br)cc3c2=O)cc1 | 6 | 0 | 0 | 71* | -1 | -6
CN(C)C=Nc1nc2nccc(-c3ccc(F)cc3)n2n1 | 6 | / | / | / | 8 | /
CCCCCC(=O)NC(=S)Nc1ccc(Br)cc1C | -4 | 1 | 0 | 57* | 39 | 1
CC(=O)N1[C@@H]2c3ccc(-c4ccccc4)c(=O)n3C[C@@H]2[C@@H](CO)[C@@H]1C(=O)N(C)C | / | 0 | / | / | / | /
CCOC(=O)Cc1csc(N/N=C/c2ccc(Cl)cc2)n1 | / | -2 | 1 | 66* | / | 2
CC(O)CNc1ncnc2nc[nH]c12 (stereo not drawn) | 2 | / | 2 | -20 | -1 | /
COc1ccc(CN2C(C)C3C(C)=CC2C2C(=O)N(C)C(=O)C32)cc1 (stereo not drawn) | / | 2 | / | / | / | /
